# Test results as given in PubChem BioAssay (EPA / NIEHS).
# Inconclusive results are not listed. The source made the active and inactive calls. The calls were made as follows, unless noted: active = hit-call score of the fitted dose curve at least 0.9, where 1 is the maximum; inconclusive = response in the unintended direction; inactive = score below 0.9.
# Experiments:
# PGR (gene 5241) = PGR (gene 5241) (UniProt P06401); assay: TOX21_PR_LUC_Followup_Agonist: Tox21 HEK293 Progesterone Receptor (PR) Agonism Luciferase Follow-Up Assay (AID 2283937; active = hit-call score of the fitted dose curve at least 0.9, where 1 is the maximum; inactive = score below 0.9)
# Sequence of PGR (gene 5241) (P06401 whole entry, looked up): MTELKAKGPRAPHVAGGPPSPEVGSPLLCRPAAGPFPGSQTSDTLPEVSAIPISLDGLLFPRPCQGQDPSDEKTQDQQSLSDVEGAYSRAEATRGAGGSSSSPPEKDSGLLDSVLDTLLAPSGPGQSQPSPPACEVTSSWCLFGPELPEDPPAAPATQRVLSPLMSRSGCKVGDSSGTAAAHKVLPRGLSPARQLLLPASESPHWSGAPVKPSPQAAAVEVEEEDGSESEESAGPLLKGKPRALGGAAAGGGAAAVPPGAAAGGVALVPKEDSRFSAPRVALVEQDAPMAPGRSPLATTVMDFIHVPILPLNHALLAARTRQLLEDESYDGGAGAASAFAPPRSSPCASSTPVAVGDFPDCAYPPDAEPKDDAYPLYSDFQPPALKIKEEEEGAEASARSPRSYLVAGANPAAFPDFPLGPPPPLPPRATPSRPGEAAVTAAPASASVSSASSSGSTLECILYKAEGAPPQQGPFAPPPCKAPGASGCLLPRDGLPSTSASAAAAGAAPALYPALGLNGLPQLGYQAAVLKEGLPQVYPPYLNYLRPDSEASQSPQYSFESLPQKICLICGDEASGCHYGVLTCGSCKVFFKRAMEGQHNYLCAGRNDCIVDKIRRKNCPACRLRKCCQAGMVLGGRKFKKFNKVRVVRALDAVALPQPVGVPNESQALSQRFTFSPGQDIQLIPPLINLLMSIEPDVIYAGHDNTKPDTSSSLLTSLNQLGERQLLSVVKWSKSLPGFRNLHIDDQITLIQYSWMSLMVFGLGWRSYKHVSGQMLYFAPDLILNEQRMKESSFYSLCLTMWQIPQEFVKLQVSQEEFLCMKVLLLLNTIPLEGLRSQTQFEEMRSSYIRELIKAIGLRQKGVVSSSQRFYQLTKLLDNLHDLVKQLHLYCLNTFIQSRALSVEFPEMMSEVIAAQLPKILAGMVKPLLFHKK
# Procedure, shortened: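 Seed HEK293-PR-A-luc cells, wait 5 h, add compounds in DMSO, incubate 16 h at 37C, add ONE-Glo, read luminescence after 30 min. Activity is increase over DMSO controls; run with a viability counter-screen.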
# [1] = biological target: Thyroid hormone receptor alpha (Rattus norvegicus) + Thyroid hormone receptor beta (Rattus norvegicus) (UniProt P18113+P63059); assay: TOX21_TR_LUC_GH3_Antagonist_Followup: Tox21 GH3 Thyroid Hormone Receptor Antagonism Luciferase Follow-Up Assay (AID 2283942)
# Procedure, shortened: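 Luminescence read-out (ONE-Glo, 30 min at room temperature) in GH3 reporter cells challenged with 1.0 nM T3 final. Compounds ran at 92 uM to 5nM over 15 concentrations for 24 h; DMSO served as negative control and baseline.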
# THRA (gene 7067) = THRA (gene 7067) (UniProt P10827); assay: TOX21_TRA_COA_Antagonist_Followup_ratio: Tox21 Thyroid Hormone Receptor alpha Antagonism through Coactivator Recruitment Follow-Up Assay, Ratio (AID 2283953)
# Sequence of THRA (gene 7067) (P10827 whole entry, looked up): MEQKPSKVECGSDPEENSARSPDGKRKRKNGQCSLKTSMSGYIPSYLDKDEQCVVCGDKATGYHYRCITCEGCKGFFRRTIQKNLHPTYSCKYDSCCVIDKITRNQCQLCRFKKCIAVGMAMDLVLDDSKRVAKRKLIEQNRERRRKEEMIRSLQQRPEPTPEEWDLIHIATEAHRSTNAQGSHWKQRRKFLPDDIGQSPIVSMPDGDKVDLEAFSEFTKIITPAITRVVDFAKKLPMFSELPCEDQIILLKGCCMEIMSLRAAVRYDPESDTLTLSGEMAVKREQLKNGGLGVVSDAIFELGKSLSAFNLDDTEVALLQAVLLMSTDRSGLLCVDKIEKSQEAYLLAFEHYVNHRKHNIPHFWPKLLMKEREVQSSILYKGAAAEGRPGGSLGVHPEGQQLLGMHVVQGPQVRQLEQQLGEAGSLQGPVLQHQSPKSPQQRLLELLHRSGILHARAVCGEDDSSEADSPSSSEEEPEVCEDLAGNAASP
# From the text: TOX21_TRa_COA_Antagonist_Followup is a secondary assay for specificity for the TOX21_TR_GH3_LUC_Agonist assay. The LanthaScreen TR-FRET TR coactivator assay kits were used to determine TR activity in a cell-free functional assay. A time-resolved fluorescence resonance energy transfer (TR-FRET) signal was indicative of coactivator (SRC-2) recruitment.TOX21_TRA_COA_Antagonist_Followup_ratio is assay component calculated in the TOX21_TRA_COA_Antagonist_Followup assay. The TR-FRET ratio of acceptor emission (ch2) to donor emission (ch1) is indicative of the resonance energy transfer to the fluorescein tag on the coactivator peptide following recruitment to the receptor.Data from the assay component TOX21_TRA_COA_Antagonist_Followup_ratio was analyzed into 1 assay endpoint. This assay endpoint, TOX21_TRA_COA_Antagonist_Followup_ratio, was analyzed in the positive analysis fitting direction relative to DMSO as the negative control and baseline of activity. Using a type of inducible reporter, loss-of-signal activity can be used to understand changes in the reporter gene as they relate to the gene THRA. Furthermore, this assay endpoint can be referred to as a primary readout, because this assay has produced multiple assay endpoints and this ratio serves a reporter gene function to understand target activity. […]
# THRB (gene 7068) [2] = biological target: THRB (gene 7068) (UniProt P10828); assay: TOX21_TRB_BLA_Antagonist_Followup_ratio: Tox21 Thyroid Hormone Receptor beta Antagonism Beta-lactamase (BLA) Follow-Up Assay, Ratio (AID 2283958)
# Sequence of THRB (gene 7068) (P10828 whole entry, looked up, the tested form may be a part): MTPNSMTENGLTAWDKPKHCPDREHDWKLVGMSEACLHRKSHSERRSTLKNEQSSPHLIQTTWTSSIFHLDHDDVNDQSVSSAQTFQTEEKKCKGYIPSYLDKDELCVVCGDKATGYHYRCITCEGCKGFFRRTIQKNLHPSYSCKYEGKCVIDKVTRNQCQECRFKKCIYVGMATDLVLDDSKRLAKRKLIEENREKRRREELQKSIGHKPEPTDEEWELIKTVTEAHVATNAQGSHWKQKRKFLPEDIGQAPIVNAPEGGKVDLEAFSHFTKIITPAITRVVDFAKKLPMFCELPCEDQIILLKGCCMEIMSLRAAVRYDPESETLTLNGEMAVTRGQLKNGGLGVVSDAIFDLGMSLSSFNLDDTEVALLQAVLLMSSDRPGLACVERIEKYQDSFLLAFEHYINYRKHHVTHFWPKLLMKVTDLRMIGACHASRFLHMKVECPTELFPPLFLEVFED
# Procedure, shortened: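 Cells were plated and allowed to attach for 5 h, then dosed with compounds in DMSO at 11 concentrations for 18 h at 37C. Beta-lactamase reporter activity was measured via CCF4-AM FRET as the 460:530 nm ratio.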
# THRB (gene 7068) [3] = biological target: THRB (gene 7068) (UniProt P10828); assay: TOX21_TRB_BLA_Agonist_Followup_ratio: Tox21 Thyroid Hormone Receptor beta Agonism Beta-lactamase (BLA) Follow-Up Assay, Ratio (AID 2283954)
# From the text: The GeneBLAzer TRb-UAS-bla HEK293T assay kit for human TRb (ThermoFisherScientific Catalog No. K1684) was used as a secondary assay for specificity (TRb-bla). This assay contained the ligand-binding domain (LBD) of the human TRb fused to the DNA-binding domain of GAL4 stably integrated in the GeneBLAzer UAS-bla HEK293Tcell line. The reporter gene, b-lactamase, is under the transcriptional control of a UAS that binds the GAL4 DNA-binding domain. A cell viability assay was run in parallel for these cells as well using the CellTiter-Glo viability assay kit.TOX21_TRB_BLA_Agonist_Followup_ratio is an assay readout measuring reporter gene via receptor activity and designed using inducible reporter (beta lactamase induction) detected with GAL4 b-lactamase reporter gene. The signal is derived from the ratio of cleaved (ch2) to uncleaved (ch1) reporter gene substrate used as the measure of target activity.Data from the assay component TOX21_TRB_BLA_Agonist_Followup_ratio was analyzed into 1 assay endpoint. This assay endpoint, TOX21_TRB_BLA_Agonist_Followup_ratio, was analyzed in the positive analysis fitting direction relative to DMSO as the negative control and baseline of activity. […] Furthermore, this assay endpoint can be referred to as a primary readout, because this assay has produced multiple assay endpoints and this ratio serves a reporter gene function to understand target activity. […]
smiles,measurement,setting,value
O=C(Nc1ccc2c(c1)Cc1ccccc1-2)C(F)(F)F,outcome,PGR (gene 5241),inactive
Oc1c(Cl)cc(Cl)c(Cl)c1Cc1c(O)c(Cl)cc(Cl)c1Cl,AC50,[1],12.7 µM (active)
same,outcome,THRA (gene 7067),inactive
same,AC50,THRB (gene 7068) [2],20 µM (active)
C[C@H](CCC(=O)NCC(=O)O)[C@H]1CC[C@H]2[C@@H]3[C@H](O)C[C@@H]4C[C@H](O)CC[C@]4(C)[C@H]3C[C@H](O)[C@]12C,outcome,THRB (gene 7068) [3],inactive
OCCCCC(O)CO (stereo unspecified),outcome,THRB (gene 7068) [3],inactive
